Assay results taken from PubChem BioAssay (NCATS).
Results filed as inconclusive are left out. Calls of active or inactive are those of the source. The call rests on the fitted dose curve; in most records, active means well fitted inhibition curve with a large enough effect; inconclusive means small, poorly fitted or top-dose-only effect; inactive means flat fitted curve, though single readings scatter. Numbered stars: 1 amine (or outer) side, 2 acyl side, 3 side chain; on linkers, the order of the positions; unused ones are H or OH. Bridge positions count the residues as written; N and C are the ends. Peptide text beside a SMILES is read from it. X4 = O=C(CCC[*:2])[*:1]

target: Aldehyde dehydrogenase, mitochondrial (Homo sapiens) (UniProt P05091); assay: qHTS for Inhibitors of the Aldehyde Dehydrogenase Family (ALDH2) Primary screen (AID 2061308); conditions: ALDH2 enzyme inhibition qHTS, 1536-well; series mostly up to 56 µM; activity change, negative = inhibition: at the top concentration;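 further: plate controls were vehicle for no effect and reference inhibitor for full effect; nearly all actives have a fitted effect of over 55% in size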

Structure (SMILES)	activity change, negative = inhibition
N#CC1C(=O)N=C(c2cc(Cl)ccc2O)C=C1c1cc(OCc2ccccc2)cc(OCc2ccccc2)c1 (stereo not given)	-6.37% (inactive)
C/C=C(\C)C(=O)OC[C@H]1O[C@@H](O[C@H]2[C@@H](O[C@H]3O[C@H](CO)[C@@H](O)[C@H](O)[C@H]3O[C@@H]3O[C@H](CO)[C@@H](O)[C@H](O)[C@H]3O)O[C@H](COC(=O)/C(C)=C/C)[C@@H](O)[C@@H]2O)[C@H](O)[C@@H](O)[C@@H]1O	-2.47% [at 16.9 µM] (inactive)
CC(C)CC(=O)NCCn1cc(C(=O)O)c(=O)cc1C(O)c1ccccc1 (stereo not given)	-3.92% (inactive)
O=C1NC2CCc3nc4ccccc4c(=O)n3C2=Nc2ccccc21 (stereo not given)	-2.69% (inactive)
C[C@@H]1CC[C@]2(C(=O)O)CC[C@]3(C)C(=CCC4[C@@]5(C)C[C@@H](O)[C@@H](O)C(C)(C)C5CC[C@]43C)C2[C@]1(C)O (stereo not given in full)	-3.5% [at 28 µM] (inactive)
CCNC(=O)Nc1ccc(-c2nc3c(c(N4CCOC[C@@H]4C)n2)CCN(c2ncccn2)C3)cc1	-3.46% (inactive)
COc1cc(/C=C/C(=O)OC2CC(OC(C)=O)C(OC(C)=O)C3C2CCC2C(=O)OC(c4ccoc4)CC23C)ccc1O[C@@H]1O[C@H](CO)[C@@H](O)[C@H](O)[C@H]1O (stereo not given in full)	4.73% [at 16.9 µM] (inactive)
CC1=CCC2C(C)(C)CCCC2(C)C1CC12OC1C(O)C(CO)=CC2O (stereo not given)	1.54% (inactive)
CC(=O)OC[C@]12[C@@H](OC(=O)c3ccoc3)C[C@@H]3[C@@H](OC(C)=O)[C@]1(OC3(C)C)[C@@](C)(O)C[C@H](OC(=O)c1ccoc1)[C@@H]2OC(=O)c1ccoc1	6.81% [at 16.9 µM] (inactive)
COc1ccc(C2(N(C)C(=O)c3ccc(NC(=O)c4ccco4)cc3)CCOCC2)cc1	-2.77% (inactive)
CCC/C=C/C(=O)O[C@H]1CC(C)(C)CC2[C@@]13[C@H](O)C[C@]1(C)[C@@]2(CCC2[C@@]4(C)CC[C@H](O[C@@H]5O[C@H](C(=O)O)[C@@H](O)[C@H](O[C@@H]6O[C@H](CO)[C@H](O)[C@H](O)[C@H]6O[C@@H]6O[C@@H](C)[C@H](O)[C@@H](O)[C@H]6O[C@@H]6OC[C@](O)(CO)[C@H]6O)[C@H]5O[C@@H]5O[C@H](CO)[C@H](O)[C@H](O)[C@H]5O)C(C)(C)C4CC[C@]21C)O[C@H]3O (stereo not given in full)	11.6% [at 11.2 µM] (inactive)
C/C(=C\CCC1(C)C2CC3C(C2)C31C)C(=O)O (stereo not given)	3.23% (inactive)
CC(C)(C)NS(=O)(=O)c1cncc(-c2cc(F)c3nc(N)nn3c2)c1	28.3% (inactive)
NCCOCCOCCNC(=O)Cc1ccc(Nc2nc(NCc3ccc(F)cc3)nc(NCC3CCCCC3)n2)cc1	5.43% (inactive)
CC[C@H](C)[C@@H]1NC(=O)[C@H](Cc2ccc(OC)cc2)NC(=O)CCCSC[C@@H](C(=O)N2CCC[C@H]2C(=O)N[C@@H](CC(C)C)C(=O)NCC(N)=O)NC(=O)[C@H](CC(N)=O)NC(=O)[C@H](CCC(N)=O)NC1=O (Y(Me)IQNCPLG-NH2; linker N-5 via X4)	0.851% (inactive)
C=C1C(O)C[C@@H]2C(C(=O)O)=CO[C@@H](O[C@@H]3O[C@H](CO)[C@@H](O)[C@H](O)[C@H]3OC(=O)c3ccc(O)cc3)[C@H]12 (stereo not given in full)	5.72% [at 28 µM] (inactive)
O=C(N[C@@H]1CCCc2c1cnn2-c1ccc(F)cc1F)c1ccccn1	-19.7% (inactive)
COc1ccc(F)cc1-c1cc(NC(=O)[C@@H]2CCCNC2)ncc1Cl	17.1% (inactive)
CC1(C)CC[C@]2(C(=O)O)CC[C@]3(C)C(=CCC4[C@@]5(C)C[C@H](O)[C@H](O[C@@H]6OC[C@H](O)[C@H](O)[C@H]6O)[C@@](C)(CO)C5CC[C@]43C)[C@@H]2C1 (stereo not given in full)	-5.55% [at 16.9 µM] (inactive)
CCC(C)(O)C(O)C(=O)OCc1ccc(O[C@@H]2O[C@H](CO)[C@@H](O)[C@H](O)[C@H]2O)c(OC)c1 (stereo not given in full)	8.37% [at 28 µM] (inactive)

Structure (SMILES)	activity change, negative = inhibition
CC(C)C(NC(=O)c1ccc2ccccc2n1)C(=O)NC(CC(=O)O)C(=O)COc1c(F)cccc1F (stereo not given)	-17.8% (inactive)
Cn1c(=O)c(F)c(Nc2ccc(I)cc2F)c2c(=O)n(CC(O)CO)cnc21 (stereo not given)	-4.06% (inactive)
Clc1ccc(CN[C@H]2CCN(c3ncc(Br)cn3)C2)c(Cl)c1	-3.76% (inactive)
CCC(C)C(=O)O[C@H]1[C@@H](OC(=O)c2ccoc2)C[C@](C)(O)[C@]23OC(C)(C)[C@H](C[C@H](OC(=O)c4ccoc4)[C@]12COC(C)=O)[C@H]3OC(C)=O (stereo not given in full)	-1.36% [at 16.9 µM] (inactive)
C/C(=C\CCC(C)(O)c1ccc(C)cc1)C(=O)O (stereo not given)	-10.2% (inactive)
C=C(C)C1CCC2(C(=O)OC3OC(COC4OC(CO)C(O)C(O)C4O)C(OC4OC(C)C(O)C(O)C4O)C(O)C3O)CCC3(C(=O)O)C(CCC4C5(C)CCC(=O)C(C)(C)C5CCC43C)C12 (stereo not given)	15.5% [at 16.9 µM] (inactive)
CC1(C)CC2C(O)C3=C(CC(C)(O)C2C1)C(=O)OC3 (stereo not given)	2.1% (inactive)
C=C1C(OC(C)=O)[C@@]23CCC4[C@](C)(C(=O)O)CCC[C@@]4(C)[C@]2(O)CC[C@H]1C3 (stereo not given in full)	7.7% (inactive)
O=C(OC[C@H]1O[C@H](O[C@]2(CO)O[C@H](CO)[C@@H](O)[C@@H]2O)[C@H](O)[C@@H](O)[C@@H]1O)c1ccc(O)cc1	1.6% [at 28 µM] (inactive)
CC1=CC(=O)CC(C)(C)[C@H]1/C=C/C(CO)O[C@@H]1O[C@H](CO)[C@@H](O)[C@H](O)[C@H]1O (stereo not given in full)	10% (inactive)
CC12CC34CC(O)C5C(CO)(CO)CC(=O)CC5(C)C3CC1C2C4 (stereo not given)	13.6% (inactive)
CCC(C)/C=C(C)/C=C/C1=CC2=C(Cl)C(=O)C(C)(O)C(=O)C2(O)C(OC)O1 (stereo not given)	-8.05% [at 28 µM] (inactive)
CC1CC(=O)C2=C(O1)OC1(C)CCC3C(C)(C)C=CC(=O)C3(C)C1C2 (stereo not given)	-16.4% (inactive)
CC1(C)CC2C3=CCC4C5(C)CCC(OC6OC(CO)C(O)C(OC7OC(CO)C(O)C(OC8OC(CO)C(O)C(OC9OC(COC%10OC(CO)C(O)C(O)C%10O)C(O)C(O)C9O)C8O)C7O)C6O)C(C)(C)C5CCC4(C)C3(C)CCC2(C(=O)O)CC1O (stereo not given)	8.77% [at 11.2 µM] (inactive)
COc1cc(/C=C/C(=O)OC[C@H]2O[C@@](CO)(O[C@H]3O[C@H](CO)[C@@H](O)[C@H](O)[C@H]3O)[C@@H](OC(=O)/C=C/c3ccc(O)c(OC)c3)[C@@H]2O)ccc1O	-5.65% [at 16.9 µM] (inactive)
C=C[C@](C)(O)CC[C@H]1C(C)=CC(=O)[C@H]2C(C)(C)CCC[C@]12C	-4.27% (inactive)
CC(O)/C=C/C1(O)C(C)C(O[C@@H]2O[C@H](CO)[C@@H](O)[C@H](O)[C@H]2O)C(O)CC1(C)C (stereo not given in full)	10% [at 28 µM] (inactive)
Nc1c(Br)cc(Br)cc1CNC1CCC(O)CC1 (stereo not given)	-7.8% (inactive)
O=C(CCC1CCN(Cc2ccccc2)CC1)c1ccc2c(c1)NCCCC2	21.4% (inactive)
CC1(C)CC[C@]2(C(=O)O[C@@H]3O[C@H](CO)[C@@H](O)[C@H](O)[C@H]3O)CC[C@]3(C)C(=CCC4[C@@]5(C)C[C@@H](O)[C@H](O)[C@](C)(C=O)C5CC[C@]43C)[C@@H]2[C@@H]1O (stereo not given in full)	1.08% [at 16.9 µM] (inactive)
